Compound activity (PubChem BioAssay)
HCV NS3h FP = HCV NS3 helicase inhibitors, primary screen, biochemical, fluorescence polarization, ChemBridge library; Hepatitis C virus NS3 helicase; NS3h Cy5-dT15 DNA binding; inhibition, % at 100 µM; 1.6% of 16,000 active;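 active = inhibition above the average over every tested compound plus 3 SD, cut at about 40% in these data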
Cy5 interf NS3h = Cy5 fluorescence quenchers or enhancers, artefact control for HCV NS3 helicase inhibitor project, biochemical, ChemBridge library, Cy5 readout; Cy5-dT15 DNA with NS3h, fluorescence interference; actives lie on both sides; signal over control mean, under 1 quenches; fluorescence interference ratio at 100 µM; 6% of 16,000 active; AID 720488, 2013;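 active = compound fluorescence over control fluorescence at most 0.8, a quencher, or at least a set upper limit, an enhancer; inactive = ratio between 0.8 and the set upper limit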
HCV NS3h conf = HCV NS3 helicase inhibitors, retest, confirmation, biochemical, fluorescence polarization, ChemBridge library. shares compounds with HCV NS3h FP. NS3h binding to Cy5-dT15 DNA. inhibition, % at 100 µM. 20% of 240 active. AID 720485, 2013;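 active = percent inhibition of 50% or more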
SSB-DNA FP CB = E. coli SSB-DNA binding inhibitors, counter-screen for HCV NS3 helicase inhibitor project, biochemical, fluorescence polarization, selected ChemBridge compounds; shares compounds with HCV NS3h FP; E. coli SSB binding Cy5-dT15; inhibition, % at 100 µM; 40% of 240 active;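 active = inhibition of at least 50%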;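 also: displacers lower Cy5 polarization so higher inhibition means more SSB displaced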
Target sequence (P0AGE0 whole entry, looked up): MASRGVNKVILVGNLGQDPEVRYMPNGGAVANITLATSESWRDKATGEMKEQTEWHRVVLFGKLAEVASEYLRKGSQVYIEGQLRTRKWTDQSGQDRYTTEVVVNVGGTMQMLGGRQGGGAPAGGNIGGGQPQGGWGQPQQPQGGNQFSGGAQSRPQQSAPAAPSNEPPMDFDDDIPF
Cy5 SSB interf = Cy5 fluorescence interference with SSB-bound oligo, artefact control for HCV NS3 helicase inhibitor project, biochemical, E. coli SSB, selected ChemBridge compounds | shares compounds with HCV NS3h FP | Cy5-dT15/E. coli SSB fluorescence interference; actives lie on both sides | fluorescence interference ratio at 100 µM | 8% of 240 active | AID 720487, 2013;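 active = fluorescence interference ratio at or above 1.2, signal boosting, or at or below 0.8, signal quenching; inactive = ratio between 0.8 and 1.2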
Cy5 fluor confirm = Cy5-DNA-NS3h complex fluorescence interference, confirmation, artefact control for HCV NS3 helicase inhibitor project, biochemical, ChemBridge library; shares compounds with HCV NS3h FP; Cy5-dT15 DNA/NS3h fluorescence interference counterscreen; fluorescence interference ratio at 100 µM, hits read low; 44% of 240 active;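 active = fluorescence interference ratio at or below 0.8 quencher or at or above a set limitenhancer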
Each line names hits and unclear results; the compound was inactive in the other large screens (follow-up assays come after a bar, where shown). Hits are enriched below; roughly 7.6% of the tested compounds scored in any of these assays.

Cc1ccc(C)n1/N=C1/NC(=O)CS1	HCV NS3h FP 90.0 | HCV NS3h conf 77.4 | SSB-DNA FP CB 107.3 | Cy5 SSB interf inactive | Cy5 fluor confirm inactive
Cc1cc(C)cc(N2C(=O)NC(=O)/C(=C\c3cc(Br)c(O)c([N+](=O)[O-])c3)C2=O)c1	none | HCV NS3h conf inactive | SSB-DNA FP CB 52.7 | Cy5 SSB interf inactive | Cy5 fluor confirm inactive
O=c1oc2cc(OCc3c(F)cccc3Cl)ccc2c2ccccc12	none
CS(=O)(=O)N1CCN(CCCc2ccccc2)CC1	none
Cc1cc(I)ccc1NC(=O)/C=C/c1ccccc1Cl	none
CCN1C(=O)/C(=C\c2cccc(OCCOCCOc3ccc(C)cc3)c2)SC1=S	none
CN1C(=O)C(=O)N(CC(=O)NCc2ccco2)C1=O	HCV NS3h FP 74, Cy5 interf NS3h 0.75 | HCV NS3h conf inactive | SSB-DNA FP CB inactive | Cy5 SSB interf 0.77 | Cy5 fluor confirm inactive
O=C(Nc1nc(-c2ccc(Cl)cc2)cs1)c1cccs1	none | HCV NS3h conf inactive | SSB-DNA FP CB inactive | Cy5 SSB interf inactive | Cy5 fluor confirm 0.768
Cc1cc(C)nc(N=C(N)Nc2ccc(C(=O)O)cc2)n1	none
CCOc1ccc(NC(=S)NC(=O)/C=C/c2ccc(C)cc2)c([N+](=O)[O-])c1	none
CCOc1ccccc1NC(=O)c1c(NC(=O)Cc2ccccc2)sc2c1CCCCC2	none
O=C(CCc1ccccc1)Nc1cccc(Cl)c1	none
COc1cc(NC(=O)c2cc([N+](=O)[O-])ccc2N2CCCCC2)c2ncccc2c1	none
CN1C(=O)/C(=C/c2ccc(-c3ccc(C(=O)O)cc3)o2)SC1=S	HCV NS3h FP 76, Cy5 interf NS3h 1.2 | HCV NS3h conf inactive | SSB-DNA FP CB inactive | Cy5 SSB interf inactive | Cy5 fluor confirm inactive
CCOc1ccc(C(=O)Nc2ccc(-c3nc4ccccc4s3)c(O)c2)cc1Cl	none
O=C1C=CC(=O)N1c1ccc(Br)cc1[N+](=O)[O-]	HCV NS3h FP 79 | HCV NS3h conf 70 | SSB-DNA FP CB inactive | Cy5 SSB interf inactive | Cy5 fluor confirm inactive
CCOc1ccc(NC(=O)CN(c2ccccc2CC)S(C)(=O)=O)cc1	none
Cc1cccc(N2C(=O)NC(=O)/C(=C/c3cc(Cl)c(O)c(Cl)c3)C2=O)c1	none
O=C(Nc1ccc(Cl)cc1)c1ccc2c(c1)OCCO2	none | HCV NS3h conf 62 | SSB-DNA FP CB 76 | Cy5 SSB interf inactive | Cy5 fluor confirm inactive
COc1ccc(/C=N\NC(=O)/C(=C\c2ccc3c(c2)OCO3)NC(=O)c2ccccc2)cc1Cl	none
CCOc1ccc(C(=O)Nc2cc(OC)ccc2OC)cc1[N+](=O)[O-]	HCV NS3h FP 89 | HCV NS3h conf inactive | SSB-DNA FP CB inactive | Cy5 SSB interf inactive | Cy5 fluor confirm inactive
CN1C(c2ccccc2)CC(O)(c2ccccc2)CC1c1ccccc1 (stereo not given)	none
CCOc1ccc(NC(=O)C(NS(=O)(=O)c2ccc(C)cc2)C(C)C)cc1 (stereo not given)	none
N#CC(C#N)=Cc1ccc(-c2ccc(Cl)c(C(=O)O)c2)o1	HCV NS3h FP 43 | HCV NS3h conf inactive | SSB-DNA FP CB inactive | Cy5 SSB interf inactive | Cy5 fluor confirm 0.79
Oc1ccc(Br)cc1CN1CCN(Cc2cccc3ccccc23)CC1	none
COCCNC(=O)CN(c1ccc(C)cc1)S(C)(=O)=O	none
O=C(Nc1ccc(F)c([N+](=O)[O-])c1)c1ccc2c(c1)OCCO2	none
CCOC(=O)c1[nH]c(=O)[nH]c1CSc1ccccn1	HCV NS3h FP 44 | HCV NS3h conf inactive | SSB-DNA FP CB inactive | Cy5 SSB interf inactive | Cy5 fluor confirm inactive
O=C1NC(=O)C(=Cc2ccccc2OCCOc2ccccc2)C(=O)N1	none
O=C1CCCC2=C1C(c1ccccc1Cl)Nc1ccc(C(=O)c3ccccc3)cc1N2 (stereo not given)	none
COc1ccc2occ(C(=O)c3ccc(N)cc3)c2c1	none | HCV NS3h conf inactive | SSB-DNA FP CB inactive | Cy5 SSB interf inactive | Cy5 fluor confirm inactive
COc1ccc(/C=C2\C(=O)ON=C2C)cc1	none
